POLB inh: DNA polymerase beta (human) inhibition; P06746; Pol beta primer extension/strand displacement, fluorescence kinetic; Potency, µM (highest dose often 114 µM), hits mostly inhibitors; hit rate 1.3% among 340,000
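Homogeneous kinetic assay of primer extension and strand displacement by 10 nM Pol beta, preincubated 15 min at room temperature with compound before 50 nM substrate (final) was added. Read at 0 and 10 min; four-parameter Hill fit.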
POLI inh: DNA polymerase iota (human) inhibition. hit rate 1% among 390,000. Potency, µM (top dose mostly 115 µM), usual class: inhibitors. Pol iota fluorescent replication assay, 10 min
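Fluorescent replication assay read twice, at 0 min and 10 min after adding 50 nM (final) substrate. Enzyme (10 nM) and compounds were first incubated 15 min at room temperature; enzyme-free buffer wells were negative controls.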
Pol kappa inh: inhibitors of human DNA polymerase kappa | Q9UBT6 | purified Pol kappa, fluorescent DNA synthesis assay, 10 min | Potency, µM (highest dose often 107 µM), hits mostly inhibitors | hit rate 0.53% among 400,000 | AID 588579
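Inhibition of 10 nM Pol kappa is measured by a fluorescent read-out at 0 and 10 min following addition of 50 nM substrate (final), with a 15-min room-temperature compound preincubation.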
APE1 inh: blocks human APE1 abasic DNA cleavage | P27695 | recombinant APE1, TAMRA/BHQ-2 abasic DNA cleavage fluorescence | Potency, µM (top dose mostly 65.8 µM), actives largely listed as inhibitors | hit rate 0.35% among 350,000; note: nearly all actives have a fitted effect of over 55% in size
Target sequence (P27695 whole entry, looked up): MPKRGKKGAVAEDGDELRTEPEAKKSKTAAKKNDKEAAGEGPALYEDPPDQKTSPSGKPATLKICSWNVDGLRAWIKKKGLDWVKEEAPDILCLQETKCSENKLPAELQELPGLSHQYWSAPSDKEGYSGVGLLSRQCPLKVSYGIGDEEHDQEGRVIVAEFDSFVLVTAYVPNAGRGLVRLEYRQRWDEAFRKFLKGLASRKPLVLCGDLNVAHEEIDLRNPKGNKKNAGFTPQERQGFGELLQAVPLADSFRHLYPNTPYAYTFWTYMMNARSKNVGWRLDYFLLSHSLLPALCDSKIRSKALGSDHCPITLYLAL
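Quantitative HTS: incision of a TAMRA/BHQ-2 double-stranded substrate bearing a tetrahydrofuran abasic site by 0.75 nM APE1 raises fluorescence. Substrate 50 nM final, added after 15 min compound preincubation at room temperature; progress as third-minus-first kinetic read difference.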
POLH inh: DNA polymerase eta (human) inhibition. Q9Y253. recombinant Pol eta, fluorescent DNA replication assay. Potency, µM (top dose mostly 114 µM), most hits filed as inhibitors. hit rate 1.2% among 390,000. AID 588591
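Pol eta at 10 nM preincubated with compounds 15 min at room temperature; reaction started with fluorescent substrate (50 nM final) and read kinetically at 0 and 10 min.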
L3MBTL1 inh: inhibitors of human L3MBTL1; Q9Y468; AlphaScreen L3MBTL1–H3K9me1 peptide binding; Potency, µM (top dose mostly 57.1 µM), actives largely listed as inhibitors; hit rate 0.66% among 230,000; AID 485360; note: nearly all actives have a fitted effect of over 60% in size
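AlphaScreen assay: L3MBTL1 (50 nM final) was preincubated 30 min at room temperature with biotinylated H3(1-15)K9me1 peptide (75 nM final), then 30 min with library compounds; streptavidin donor and nickel chelate acceptor beads (10 ug/mL final) added, 30 min dark.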
Of the large screens only hits and unclear results are named; the others gave an inactive call; ! = not active in a repeat. Most compounds without a hit are left out; they make up all but 2.5% or so of the library. Calls come from the whole dose curve; as a rule, active = well fitted curve in the direction sought with a large enough effect; inconclusive = small, poorly fitted or top-dose-only effect, or another doubt; inactive = no such curve, though single readings can be large; an effect the other way counts as inactive or inconclusive.

CC(=O)c1cc(O)c2ccccc2c1O	POLB inh inconclusive, POLH inh 89µM
CC(C)(C)C1CCc2c(sc3nnn(CCOc4ccccc4)c(=O)c23)C1 (configuration not stated)	POLB inh 25µM (no result: APE1 inh, POLH inh, L3MBTL1 inh)
Cc1cc2oc(=O)cc(-c3ccccc3)c2c(C)c1-c1ccc(C#N)cc1	none (no result: POLB inh)
COc1ccc(OC)c(NP2(=O)OCC(C)([N+](=O)[O-])CO2)c1 (configuration not stated)	none (no result: POLB inh, APE1 inh, L3MBTL1 inh)
COc1cc([C@@H]2OC[C@@H]3[C@H]2CO[C@@H]3c2ccc3c(c2)OCO3)ccc1O	none (no result: POLB inh)
C=CCN1C(=O)/C(=C2/C(=O)N(CC(=O)O)c3ccccc32)S/C1=N/c1nccs1	APE1 inh 13µM, L3MBTL1 inh 7.9µM (no result: POLI inh, Pol kappa inh, POLH inh)
CCN(CC)C(=O)CC(c1ccc(OC)cc1)c1c(OC)cc(OC)c2c(-c3ccccc3)cc(=O)oc12 (configuration not stated)	POLI inh inconclusive, Pol kappa inh 79µM, APE1 inh inconclusive (no result: POLB inh, POLH inh, L3MBTL1 inh)
COc1cc(O)c(C(CC(=O)N2CCCCC2)c2ccc3c(c2)OCO3)c(OC)c1 (configuration not stated)	none (no result: L3MBTL1 inh)
COc1ccc(-c2nn(-c3ccccc3)cc2/C=C(\CC(=O)O)c2nc3ccccc3s2)cc1OC	POLB inh inconclusive, POLI inh inconclusive, Pol kappa inh inconclusive, POLH inh 56µM
COc1ccc(/C=C2\SC(=S)N(CCC(=O)Nc3ccc(O)cc3)C2=O)cc1	none
CN(C)S(=O)(=O)c1cccc(NC(=O)C2Cc3ccccc3CN2C(=O)c2ccco2)c1 (configuration not stated)	POLB inh inconclusive, POLI inh 35.5µM, POLH inh inconclusive (no result: L3MBTL1 inh)
CN(CC(=O)Nc1ccc(F)cc1)C(=O)CCc1nc2sc3c(c2c(=O)[nH]1)CCCC3	POLI inh 35µM, POLH inh 16µM, L3MBTL1 inh inconclusive (no result: POLB inh)
Cc1cccc(-c2nc(SCC(=O)Nc3cccc(C(F)(F)F)c3)n3[nH]c(=O)cc3n2)c1	POLB inh 40µM, POLI inh inconclusive (no result: APE1 inh, L3MBTL1 inh)
CCOc1ccc2cc(C3CC(c4ccco4)=NN3S(C)(=O)=O)c(=O)[nH]c2c1 (configuration not stated)	POLI inh 35µM, POLH inh inconclusive (no result: L3MBTL1 inh)
COc1ccc2[nH]c3c(NCc4ccco4)ncnc3c2c1	POLB inh inconclusive, POLI inh 79µM!, POLH inh inconclusive
COc1ccc(NC(=O)CSc2nc(-c3ccco3)nc3cc(=O)[nH]n23)cc1	POLB inh 25µM, POLI inh 79µM, Pol kappa inh inconclusive, POLH inh inconclusive (no result: APE1 inh, L3MBTL1 inh)
O=C(COc1ccc2ccccc2c1)Nc1cccc(C(=O)Nc2ccccc2C(=O)O)c1	APE1 inh inconclusive, POLH inh 28µM
Cc1cc(C=C2C(=O)c3ccccc3C2=O)c(C)n1-c1cccc(C(=O)O)c1	POLB inh inconclusive, POLI inh inconclusive, Pol kappa inh inconclusive, POLH inh 45µM (no result: L3MBTL1 inh)
S=c1[nH]nc(-c2ccco2)n1/N=C/c1ccccn1	none (no result: POLI inh, Pol kappa inh, POLH inh)
COc1cc2nc(CC(O)c3nc4cc(OC)c(OC)cc4[nH]3)[nH]c2cc1OC (configuration not stated)	POLI inh 3.2µM, Pol kappa inh 10µM (no result: POLB inh, APE1 inh, POLH inh, L3MBTL1 inh)
O=C(Cc1ccc(Cl)cc1)Nc1ncc([N+](=O)[O-])s1	none
CC(/C=N/n1c(-c2ccco2)n[nH]c1=S)=C\c1ccco1	POLB inh 28.2µM, POLI inh inconclusive, POLH inh inconclusive
COc1cc(/C=c2\sc3nc(-c4ccncc4)nn3c2=O)ccc1OC(C)=O	none (no result: POLI inh, Pol kappa inh, POLH inh)
COc1cccc(-c2nc(SCc3ccc(C)cc3)n3[nH]c(=O)cc3n2)c1	POLB inh inconclusive, POLI inh 89µM (no result: APE1 inh, L3MBTL1 inh)
Cc1ccccc1CSc1nnnn1-c1ccc(C(N)=O)cc1	none (no result: L3MBTL1 inh)
O=C(Nc1cccc(-c2cccc(F)c2)c1)C1CCN(C2CCOCC2)CC1	POLB inh inconclusive (no result: L3MBTL1 inh)
O=C1CC(c2ccco2)CC(O)=C1C=NCCN1CCNCC1 (configuration not stated)	none
O=[N+]([O-])c1ccccc1/C=C/C=N/n1c(-c2cc(-c3ccccc3)n[nH]2)n[nH]c1=S	POLB inh 10µM, POLI inh inconclusive, POLH inh 32µM, L3MBTL1 inh inconclusive
Cc1cc(C(=O)COC(=O)c2ccc(O)cc2)c(C)n1CC1CCCO1 (configuration not stated)	POLI inh 89µM, Pol kappa inh inconclusive, APE1 inh inconclusive
CCc1ccc(C(=O)c2cn(CC(=O)Nc3cc(F)ccc3F)c3nc(C)ccc3c2=O)cc1	none (no result: APE1 inh, L3MBTL1 inh)
CC(C)=CCC/C(C)=C/CC/C(C)=C/CSc1ccccc1C(=O)O	POLB inh inconclusive, POLI inh 25µM, POLH inh 32µM (no result: Pol kappa inh, L3MBTL1 inh)
O=C(O)c1ccc(Cl)c(S(=O)(=O)N(Cc2ccccc2)c2ccccc2)c1	none (no result: L3MBTL1 inh)
CCCn1c(C)nc2c(c1=O)c1nc3ccccc3nc1n2CCC1=CCCCC1	none
COc1ccc(/C=C2\SC(=O)N(CCC(=O)Nc3ccc(S(=O)(=O)Nc4nccs4)cc3)C2=O)cc1	POLB inh 50µM
CCC(C(=O)N1CCN(c2ccccc2F)CC1)n1nc(C)c2sc3ccccc3c2c1=O (configuration not stated)	none (no result: APE1 inh, L3MBTL1 inh)
O=C(OC(C(=O)NC1CCCCC1)c1ccccc1F)c1ccco1 (configuration not stated)	none (no result: L3MBTL1 inh)
Cc1ccc(CNC(=O)c2cc3c(s2)-c2c(C)cccc2OC3)cc1	POLB inh 14µM, POLI inh inconclusive (no result: APE1 inh, L3MBTL1 inh)
CN(CC(=O)Nc1cccc(C#N)c1)S(=O)(=O)c1cc2c(cc1Cl)NC(=O)CO2	none (no result: APE1 inh, L3MBTL1 inh)
COc1ccccc1C(=O)NCc1ccc2c(c1)CCN2C(=O)c1ccncc1	none (no result: APE1 inh, L3MBTL1 inh)
CCOc1cc(C2CC(=O)NC(SCC)=C2C#N)ccc1O (configuration not stated)	APE1 inh inconclusive (no result: L3MBTL1 inh)
CCC(C)n1c(NC(=O)c2ccccc2)c(C#N)c2nc3ccccc3nc21 (configuration not stated)	POLB inh 40µM, POLI inh 3.2µM, Pol kappa inh inconclusive, POLH inh 50µM, L3MBTL1 inh 6.3µM
COc1ccc(/C=C2/C(=O)N(Cc3ccccc3)N=C2C)cc1	POLI inh 22µM
COc1cc(-c2cc(=O)c3c(O)c(OC)c(OC)c(OC)c3o2)cc(OC)c1OC	none (no result: L3MBTL1 inh)
O=c1c([N+](=O)[O-])c(O)c2cccc3c2n1CCC3	POLB inh 35µM, Pol kappa inh inconclusive, POLH inh 50µM (no result: L3MBTL1 inh)
COc1ccc(CNc2ncnc3ccc(-c4ccccc4C#N)cc23)c(OC)c1	Pol kappa inh 40µM (no result: POLB inh, POLI inh, POLH inh, L3MBTL1 inh)

Compound activity: PubChem, National Center for Advancing Translational Sciences (NCATS)
